Most compounds without a hit are left out; they make up all but 2.2% or so of the library.
ABCB6 inh 2: blocks the human ABCB6 transporter; K562-ABCB6 porphyrin accumulation, flow cytometry, 1 h; hits give low values; Q9NP58; fluorescence ratio to DMSO, % at 10 µM; AID 602162; actives 0.19% (n = 360,000);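 active = fluorescence ratio to DMSO below 75%, the collection mean minus 3 SD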;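 also: signal is porphyrin accumulated inside mitochondria; lower ratio means ABCB6 inhibition with less porphyrin fluorescence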
Target sequence (Q9NP58 whole entry, looked up): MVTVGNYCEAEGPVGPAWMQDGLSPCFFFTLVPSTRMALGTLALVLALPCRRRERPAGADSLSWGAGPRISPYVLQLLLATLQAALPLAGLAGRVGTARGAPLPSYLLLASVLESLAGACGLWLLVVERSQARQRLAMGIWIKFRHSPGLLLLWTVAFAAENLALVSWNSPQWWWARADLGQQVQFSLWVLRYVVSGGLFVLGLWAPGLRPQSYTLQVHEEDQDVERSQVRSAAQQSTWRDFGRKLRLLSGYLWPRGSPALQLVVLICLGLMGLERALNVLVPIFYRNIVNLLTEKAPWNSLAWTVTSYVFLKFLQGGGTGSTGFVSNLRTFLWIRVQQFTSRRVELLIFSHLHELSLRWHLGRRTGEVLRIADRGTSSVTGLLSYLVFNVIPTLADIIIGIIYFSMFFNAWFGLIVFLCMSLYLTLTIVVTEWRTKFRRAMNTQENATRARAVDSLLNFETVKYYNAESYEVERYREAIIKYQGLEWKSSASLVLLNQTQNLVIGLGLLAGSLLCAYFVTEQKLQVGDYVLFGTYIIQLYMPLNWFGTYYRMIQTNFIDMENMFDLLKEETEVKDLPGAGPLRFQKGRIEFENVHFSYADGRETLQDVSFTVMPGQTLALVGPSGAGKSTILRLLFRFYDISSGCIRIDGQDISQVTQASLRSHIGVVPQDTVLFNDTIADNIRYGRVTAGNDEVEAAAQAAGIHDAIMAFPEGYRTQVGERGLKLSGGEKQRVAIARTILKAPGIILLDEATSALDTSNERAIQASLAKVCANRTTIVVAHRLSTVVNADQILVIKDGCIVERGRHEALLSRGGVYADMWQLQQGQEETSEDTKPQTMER
MIN6 prolif-1: inducers of beta-cell replication in MIN6 cells | proliferation, % at 10 µM | AID 2380 | actives 0.29% (n = 330,000) | MIN6 cells proliferation, ATPlite luminescence, 48 h; cells starved in 0.2% serum; 100% = growth in 10% serum;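 active = compounds whose signal lies at least 3.5 SD above the mean of all wells on their plate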
H9c2 protect: protects H9c2 cardiomyocytes from peroxide injury; H2O2 injury protection, ATPLite, 2 h; protection from H2O2 cell death, % at 20 µM; actives 0.63% (n = 360,000);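 active = compounds giving at least 50% protection of heart cells from peroxide-induced death in the single-dose screen, raw or plate-pattern-corrected value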
hiPSC survival: hiPSC single-cell survival enhancement | actives 0.044% (n = 360,000) | survival enhancement, % at 20 µM | ATPlite luminescence; 100% = ROCK inhibitor wells, 0% = DMSO; in the data active = survival enhancement above about 18%;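 also: cells exposed to compounds for 16 hours before the ATP read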
Myeloid diff 2: compounds promoting myeloid differentiation; ER-HoxA9 myeloid progenitors, lysozyme-GFP differentiation, flow cytometry; calls only at 10 µM; actives 1% (n = 360,000); AID 624256;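 active = normalized GFP-positive differentiation at or above the plate's own cutoff, the solvent-only control mean plus 3 SD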;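 also: cells exposed to compound for four days before flow analysis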
MIN6 prolif-2: confirmation of inducers of beta-cell replication in MIN6 cells | AID 463095 | MIN6 beta-cell proliferation, ATPlite luminescence, 48 h; cells kept in 0.2% serum; scaled between 0.2% and 10% serum | proliferation increase, % at 50 µM | shares compounds with MIN6 prolif-1 | 920 tested, under 10 active;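 active = proliferation increase above 40% at any of the four tested concentrations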
A number is an active result.

How did O=C(Nc1ccc(Cl)cn1)C1CCCN(c2ncnc3c2nc2n3CCCCC2)C1 (configuration not stated) do in these assays?
ABCB6 inh 2: inactive; MIN6 prolif-1: inactive; H9c2 protect: inactive; hiPSC survival: inactive; Myeloid diff 2: inactive

What do the screens show for `COc1ccc2nc(-c3ccccn3)[nH]c2c1`?
ABCB6 inh 2: inactive; MIN6 prolif-1: inactive; H9c2 protect: inactive; hiPSC survival: inactive; Myeloid diff 2: inactive

How did Cc1cc(C(=O)CN2C(=O)C(=O)N(Cc3ccco3)C2=O)c(C)n1CCc1ccccc1 do in these assays?
ABCB6 inh 2: inactive; MIN6 prolif-1: inactive; H9c2 protect: inactive; hiPSC survival: inactive; Myeloid diff 2: inactive

Results for CN(Cc1ccccc1)C(=O)CCn1c(=O)oc2ccccc21 ?
ABCB6 inh 2: inactive; MIN6 prolif-1: inactive; H9c2 protect: inactive; hiPSC survival: inactive; Myeloid diff 2: inactive

How did COc1ccc(/C=N/Nc2nc(C)cc(-c3ccccc3)n2)c(OC)c1 do in these assays?
ABCB6 inh 2: inactive; MIN6 prolif-1: inactive; H9c2 protect: inactive; hiPSC survival: inactive; Myeloid diff 2: inactive

Results for CS(=O)(=O)c1ccc2nc(NC(=O)c3ccccc3)sc2c1 ?
ABCB6 inh 2: inactive; MIN6 prolif-1: inactive; H9c2 protect: inactive; hiPSC survival: inactive; Myeloid diff 2: inactive

What do the screens show for `CS(=O)(=O)c1[nH]nc(-c2ccccc2Cl)c1C#N`?
ABCB6 inh 2: inactive; MIN6 prolif-1: inactive; H9c2 protect: inactive; hiPSC survival: inactive; Myeloid diff 2: inactive

How did COc1ccc(C(CNC(=O)CCNC(=O)c2ccc(Br)cc2)N2CCOCC2)cc1 (configuration not stated) do in these assays?
ABCB6 inh 2: inactive; MIN6 prolif-1: 11.9; H9c2 protect: inactive; hiPSC survival: inactive; MIN6 prolif-2: inactive

How did CC(=O)Nc1ccc(S(=O)(=O)NC(=O)C23CC4CC(CC(C4)C2)C3)cc1 do in these assays?
ABCB6 inh 2: inactive; MIN6 prolif-1: 7.5; H9c2 protect: inactive; hiPSC survival: inactive; Myeloid diff 2: inactive; MIN6 prolif-2: inactive

How did COc1cc(/C=N/NC(=O)CC2(C)OCCCO2)ccc1OCc1ccccc1 do in these assays?
ABCB6 inh 2: inactive; MIN6 prolif-1: inactive; H9c2 protect: inactive; hiPSC survival: inactive; Myeloid diff 2: inactive

What do the screens show for `CCN(CC)CCNC(=O)c1cc2c(-c3cccc(OC)c3)nn(C)c2s1`?
ABCB6 inh 2: inactive; MIN6 prolif-1: inactive; H9c2 protect: inactive; hiPSC survival: inactive; Myeloid diff 2: inactive

How did Cc1cccc(-c2n[nH]c(=S)n2Cc2ccccc2)c1 do in these assays?
ABCB6 inh 2: inactive; MIN6 prolif-1: 6.3; H9c2 protect: inactive; hiPSC survival: inactive; Myeloid diff 2: inactive; MIN6 prolif-2: inactive

What do the screens show for `CCOC(=O)C/C(C)=N/NC(=O)COc1ccccc1C`?
ABCB6 inh 2: inactive; MIN6 prolif-1: inactive; H9c2 protect: inactive; hiPSC survival: inactive; Myeloid diff 2: inactive

Results for CCOc1ccc(N(CC(=O)NCCSc2ccccn2)S(=O)(=O)c2ccc(Cl)cc2)cc1 ?
ABCB6 inh 2: inactive; MIN6 prolif-1: inactive; H9c2 protect: inactive; hiPSC survival: inactive; Myeloid diff 2: inactive

Results for O=C(COc1ccccc1Cl)Nc1ccc(S(=O)(=O)Nc2ccccn2)cc1 ?
ABCB6 inh 2: inactive; MIN6 prolif-1: 0.0; H9c2 protect: inactive; hiPSC survival: inactive; Myeloid diff 2: inactive; MIN6 prolif-2: inactive

Results for CC1CCN(C(=O)CCc2ccc(S(=O)(=O)NC(C)(C)C)cc2)CC1 ?
ABCB6 inh 2: inactive; MIN6 prolif-1: 7.5; H9c2 protect: inactive; hiPSC survival: inactive; Myeloid diff 2: inactive; MIN6 prolif-2: inactive

What do the screens show for `COC(=O)c1ccc(/C=C(\C#N)c2nc3ccccc3s2)cc1`?
ABCB6 inh 2: inactive; MIN6 prolif-1: inactive; H9c2 protect: inactive; hiPSC survival: inactive; Myeloid diff 2: inactive

What do the screens show for `CC(C)CCCN1CCN=C1N(C)C`?
ABCB6 inh 2: inactive; MIN6 prolif-1: inactive; H9c2 protect: inactive; hiPSC survival: inactive; Myeloid diff 2: inactive

What do the screens show for `Cc1cc(NC(=O)CCC(=O)N(CC(C)C)C(C(=O)NC(C)(C)C)c2ccccc2Cl)no1` (configuration not stated)?
ABCB6 inh 2: inactive; MIN6 prolif-1: 6.7; H9c2 protect: inactive; hiPSC survival: inactive; Myeloid diff 2: inactive; MIN6 prolif-2: inactive

Results for O=C(c1ccc(-n2ccnc2)cc1)N1CCCC(CO)(Cc2cccc(Cl)c2)C1 (configuration not stated) ?
ABCB6 inh 2: inactive; MIN6 prolif-1: 16; H9c2 protect: inactive; hiPSC survival: inactive; Myeloid diff 2: inactive; MIN6 prolif-2: inactive

What do the screens show for `CC(=O)CCc1ccc(OCCCOc2cccc3cccnc23)cc1`?
ABCB6 inh 2: inactive; MIN6 prolif-1: 5.7; H9c2 protect: inactive; hiPSC survival: inactive; Myeloid diff 2: inactive; MIN6 prolif-2: inactive

Results for Cc1ccccc1Cn1c(=O)n(-c2ccccc2)c(=O)c2ccc(C(=O)NCc3ccco3)cc21 ?
ABCB6 inh 2: inactive; MIN6 prolif-1: inactive; H9c2 protect: inactive; hiPSC survival: inactive; Myeloid diff 2: inactive

How did O=c1ccn(-c2cccc(C(F)(F)F)c2)nc1-c1ccn(-c2ccccc2F)n1 do in these assays?
ABCB6 inh 2: inactive; MIN6 prolif-1: 9.4; H9c2 protect: inactive; hiPSC survival: inactive; Myeloid diff 2: inactive; MIN6 prolif-2: inactive

How did CCC(C)Sc1nc2c(cnn2-c2ccc(C)cc2)c(=O)[nH]1 (configuration not stated) do in these assays?
ABCB6 inh 2: inactive; MIN6 prolif-1: 9.6; H9c2 protect: inactive; hiPSC survival: inactive; Myeloid diff 2: inactive; MIN6 prolif-2: inactive

How did COc1ccc(Nc2nc(C)nc3c2oc2ccccc23)c(OC)c1 do in these assays?
ABCB6 inh 2: inactive; MIN6 prolif-1: inactive; H9c2 protect: inactive; hiPSC survival: inactive; Myeloid diff 2: inactive

Results for CC(=O)c1c(C)nc2cc(Cl)ccc2c1N ?
ABCB6 inh 2: inactive; MIN6 prolif-1: 5.5; H9c2 protect: inactive; hiPSC survival: inactive; Myeloid diff 2: inactive; MIN6 prolif-2: inactive

What do the screens show for `CCNC(=S)Nc1cc(C)ccn1`?
ABCB6 inh 2: inactive; MIN6 prolif-1: 0.0; H9c2 protect: inactive; hiPSC survival: inactive; Myeloid diff 2: inactive; MIN6 prolif-2: inactive

What do the screens show for `COc1cc(/C=N/NC(=O)CN(Cc2ccccc2)S(=O)(=O)c2ccc3c(c2)OCCO3)ccc1O`?
ABCB6 inh 2: inactive; MIN6 prolif-1: 0.0; H9c2 protect: inactive; hiPSC survival: inactive; Myeloid diff 2: inactive; MIN6 prolif-2: inactive

What do the screens show for `CCCCc1nnc(NC(=O)C2CC(=O)N(c3ccc4c(c3)OCCO4)C2)s1` (configuration not stated)?
ABCB6 inh 2: inactive; MIN6 prolif-1: inactive; H9c2 protect: inactive; hiPSC survival: inactive; Myeloid diff 2: inactive

How did N#C/C(=C\c1ccc(N2CCOCC2)o1)c1ccccc1 do in these assays?
ABCB6 inh 2: inactive; MIN6 prolif-1: inactive; H9c2 protect: inactive; hiPSC survival: inactive

Results for Cn1c(=O)c2c(nc(SCC(=O)N3CCc4ccccc4C3)n2C)n(C)c1=O ?
ABCB6 inh 2: inactive; MIN6 prolif-1: inactive; H9c2 protect: inactive; hiPSC survival: inactive; Myeloid diff 2: inactive

How did CCOC(=O)/C(C#N)=C\c1ccc(O)c(OC)c1 do in these assays?
ABCB6 inh 2: inactive; MIN6 prolif-1: inactive; H9c2 protect: inactive; hiPSC survival: inactive; Myeloid diff 2: inactive

Screening data: PubChem BioAssay, several laboratories
